# Source: PubChem
# SARS PLP yeast: blocks SARS-CoV papain-like protease in a yeast assay; S. cerevisiae expressing SARS-CoV PLpro, growth rescue; Potency, µM (highest dose often 32.9 µM), inactives show at the highest dose activity, positive = growth rescue, usual class: activators; 0.19% of 330,000 active; AID 485353; calls by dose curve; further: potency means the concentration at half of the fitted maximal effect; 0% is about no effect; nearly all actives have a fitted effect of over 55% in size
# Marburg entry inh: inhibitors of Marburg virus binding or cell entry; Potency, µM (top dose mostly 37.8 µM), inactives show at the highest dose activity change, negative = inhibition, most hits filed as inhibitors; 1.8% of 300,000 active; Marburg virus pseudotyped entry inhibition, cell reporter; calls by dose curve; tested in HEK293 cells; further: potency means the concentration at half of the fitted maximal effect; on the % scale 0 is the no-effect control and ±100 the full control effect
# HCV inh: inhibitors of hepatitis C virus infection | Huh7.5.1 HCVcc-Cre infection, luciferase reporter, 44 h | Potency, µM (titrated, usually from 41.8 µM), for the others: at the highest dose activity change, negative = inhibition, usual class: inhibitors | 3.4% of 340,000 active; active means well fitted inhibition curve with a large enough effect; inconclusive means small, poorly fitted or top-dose-only effect, or another doubt; inactive means no such curve, though single readings can be large or run the other way; further: potency means the concentration at half of the fitted maximal effect; on the % scale 0 is the no-effect control and ±100 the full control effect
#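 After 44 h co-culture of compound, cells and HCVcc-Cre (~0.5 moi), substrate is added for 15 min at room temperature and luciferase measured over 15 sec. Cells were seeded at 1,000/well and pre-cultured 4 h.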
# Lassa entry inh: Lassa virus entry inhibition; Lassa virus pseudotype entry inhibition, cell reporter; Potency, µM (doses to about 37.9 µM), for inactives: at the top dose activity change, negative = inhibition, hits mostly inhibitors; 1.2% of 300,000 active; calls by dose curve; tested in HEK293 cells; further: potency means the concentration at half of the fitted maximal effect; on the % scale 0 is the no-effect control and ±100 the full control effect; nearly all actives have a fitted effect of over 50% in size
# HCMV antiviral: human cytomegalovirus inhibition; 4.5% of 410,000 active; AID 1259415; HFF cells, HCMV-luciferase reporter, 72 h; stronger effect = lower value; activity change, negative = inhibition, % at 57.5 µM; in the data active means activity change below about -60%; inconclusive means no clear call, values can overlap the other calls; inactive means above about -39%; further: on the % scale 0 is the no-effect control and ±100 the full control effect
#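 Steps: HFFs plated, 16 h 37C; compounds added; HCMV-luciferase added to MOI 1 PFU/cell; 72 h 37C; OneGlo reagent, 5 min room temperature; luminescence read, normalized to controls.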
# FMDV inh: antivirals against foot and mouth disease virus; FMDV antiviral cell-based qHTS; Potency, µM (series often up to 57.9 µM), inactives show at the highest dose activity change, negative = inhibition, most hits filed as inhibitors; 1.2% of 410,000 active; calls by dose curve; tested in HEK293T cells; further: read-out not given here; potency means the concentration at half of the fitted maximal effect; on the % scale 0 is the no-effect control and ±100 the full control effect; nearly all actives have a fitted effect of over 45% in size
# An asterisk follows results filed as active; ? = inconclusive; . = not tested or not shown; ! = not confirmed by another sample; [ ] = dose if it differs, or a comment. Shown are actives, neighbours in structure and some others; about 8% of the full set was active somewhere.
SMILES,SARS PLP yeast,Marburg entry inh,HCV inh,Lassa entry inh,HCMV antiviral,FMDV inh
O=S(=O)(c1ccc(Cl)cc1)N1CCN(Cc2ccc(O)c3ncccc23)CC1,-4%,13µM*,?,?,-98*,-16%
CCC(=O)Nc1ccc(-c2nnc(SCC(=O)NC[C@H]3CCCO3)n2C)cc1,.,-7%,.,.,.,.
CCc1cc2c(nc1CC)CCN(CCC(C)=NOC[C@H]1O[C@H](c3ccccc3)C=C[C@H]1Oc1ccc(OC)cc1)C2,.,-25%[14.2 µM],.,.,.,.
Cc1ccc(-c2cc(C(=O)Oc3ccc(C#N)cc3)no2)cc1,.,?,.,0%[46.1 µM],4,-3%
Cc1nnc(N2CCCC(C(=O)NCCc3ccc(Cl)cc3)C2)c2nn(-c3ccccc3)c(C)c12 (stereo not given),.,.,.,10%[46.1 µM],-14,-21%
CC1=C[C@@H](c2ccccc2)n2nc(N3C(=O)[C@H]4CC=CC[C@@H]4C3=O)nc2N1,.,-4%,.,.,.,.
Cc1ccc(C2=NNC(=Nc3ccc(F)cc3)SC2)cc1,-2%,?,?,?,-4,41%
CCNc1ccc2noc3c2c1C(=O)c1ccccc1-3,-66%,-4%,?,-11%,-37,-21%
CCc1ccc(NC(=O)CSc2nc3ncccc3[nH]2)cc1,.,.,.,2%[46.1 µM],-11,4%
CCCCN(C)C(=O)CN1C(=O)CCn2nc(-c3cn(C)c4ccccc34)cc21,.,.,.,0%[46.1 µM],3,-8%
COc1cccc(C2=NN(S(C)(=O)=O)C(c3cn(-c4ccccc4)nc3-c3cccs3)C2)c1 (stereo not given),.,-24%[46.1 µM],.,18%[46.1 µM],30,30%
COc1ccc(/C=C/C(=O)c2ccc3c(c2)OCCO3)cc1[N+](=O)[O-],9%,?,32µM*,-6%,178,?
Nc1ccccc1O,-1%,.,-16%,.,.,-6%
COC(=O)c1cn(CCOc2ccccc2)c2ccccc12,-12%,-26%,13µM*,?,105,-19%
CCC1CCCCN1S(=O)(=O)c1ccc(NC(=O)c2cccnc2)cc1 (stereo not given),4%,-29%,.,?,-12,11%
N#C/C(=C/c1ccc(N2CCCCC2)o1)C(=O)Nc1ccc2ccccc2c1,19%,?,10µM*,11%,?,-3%
COC(=O)c1cn(C(=O)c2ccc(C)cc2C)c2ccccc12,5%,?,?,?,-29,-13%
O=C(CSc1nc(C2CC2)nc2ccccc12)Nc1ccccc1N1CCOCC1,-3%,.,?,.,-72*,25µM*
CCn1nc(C)c(/C=N/NC(=O)c2ccc3c(c2)c(C)c(C)n3Cc2ccccc2)c1C,-1%,-30%,10µM*,-29%,-35,?
COc1ccc(S(=O)(=O)N(C)c2ccc(C(=O)NCc3ccncc3)cc2)cc1,0%,-17%,1%,11%,13,-6%
CCCCn1cnc2c(sc3nc4c(cc32)CSC(C)(C)C4)c1=O,5%,18%,17%,14%,35,27%
Cc1ccc(-n2nc3c(=O)n(C(C)C(=O)NCCc4cccs4)nc(C)c3c2C)cc1 (stereo not given),7%,.,?,.,.,?
CN1CCN(C(c2ccc(Cl)cc2)c2cc(Cl)c3cccnc3c2O)CC1 (stereo not given),-23%,?,?,10µM*,264,-3%
COC(=O)[C@]12C[C@H](CC(=O)N3CCOCC3)C(=O)N(Cc3ccc4c(c3)OCO4)C1=C[C@H](C(C)(C)C)O[C@@H]2C,.,.,.,.,38,.
Cc1cccc(NC(=O)CSc2nc3ccccc3c3nc(CCn4cncc4C)nn23)c1,.,.,.,-17%[46.1 µM],-39,?
SMILES,SARS PLP yeast,Marburg entry inh,HCV inh,Lassa entry inh,HCMV antiviral,FMDV inh
O=C1Nc2ccccc2/C1=C\C(=O)c1ccccc1,-11%,.,17%,.,-30,32µM*
CCC(C(=O)NCCCc1ccccc1)n1nc(C)c2c(C)n(-c3ccccc3)nc2c1=O (stereo not given),-2%,?,?,-5%[46.1 µM],-67*,-28%
O=C(NCC1CCCO1)c1cccc2c1C(=O)c1ccc(N3CCC(Cc4ccccc4)CC3)cc1S2(=O)=O (stereo not given),4%,.,?,.,.,13µM*
Cc1cccc(C(=O)N[C@H](C(=O)Nc2nc3ccccc3[nH]2)C(C)C)c1,0%,.,-24%,.,-81*,-25%
COC(=O)C1(C(=O)OC)Cc2conc2[C@@H]1c1ccccc1,.,-10%[14.2 µM],.,.,.,.
CC(=O)c1c(C)n(-c2ccccc2)c2ccc(OCC(N)=O)cc12,-1%,-3%[46.1 µM],?,.,?,-16%
COCCCNC(=O)c1cc2c(=O)oc3ccc(C)cc3c2s1,.,-4%[46.1 µM],.,-14%[46.1 µM],2,4%
Cc1c(/C=C/C(=O)c2ccc(C(C)C)cc2)cnn1C,0%,14%[46.1 µM],32µM*,?,-87*,-1%
CC(C)Cn1cc(NC(=O)NCc2cccc(Cl)c2)c2ccccc2c1=O,.,.,.,11%[46.1 µM],-13,-18%
COC(=O)c1ccccc1NC(=O)N1CCC(n2c(C)nc3cccnc32)CC1,.,.,.,-23%[46.1 µM],-3,-17%
CN1CCN(c2ncc3ncc(=O)n(-c4ccccc4)c3n2)CC1,.,.,.,.,.,-4%
O=C(Nc1ccccc1N1CCN(C(=O)c2ccc(Cl)cc2)CC1)c1ccc(Br)cc1,-29%,?,?,-22%,2,-3%
O=C(Nc1cccc(C(F)(F)F)c1)Nc1ccc2snnc2c1,.,?,.,?,-105*,-27%
CCOc1ccccc1NC(=O)/C=C/c1ccc(S(=O)(=O)N2CCOCC2)cc1,-2%,-7%,10µM*,?,-5,-8%
COCCNC(=O)c1ccc(-n2c(-c3ccccc3)cc3c2CCCCC3)cc1,.,.,.,?,-99*,17%
COc1ccc(N2CCN(C(=O)c3ccc(C)c(NC(=O)C4=C(C)OCCS4)c3)CC2)cc1,-4%,.,5%,.,-17,-10%
COCCn1nnnc1C(C(C)C)N(Cc1ccccc1)Cc1cc2cc(OC)ccc2[nH]c1=O (stereo not given),4%,-7%[46.1 µM],?,?,-18,0%
CCc1ccc(C(=O)c2cn(CC(=O)Nc3ccc(F)cc3)c3ccc(OC)cc3c2=O)cc1,.,0%[46.1 µM],.,6%[46.1 µM],-71*,-25%
COc1ccc(Br)cc1/C=C/c1ccc2cccc(O)c2n1,2%,-1%[46.1 µM],?,-20%[46.1 µM],4,-15%
CCOC(=O)c1ccc(NC(=O)CS(=O)(=O)Cc2nc(-c3ccc(C)cc3)oc2C)cc1,.,?,.,23%[46.1 µM],-23,3%
CCOC(=O)N1CCN(C(=O)c2ccc(OC)cc2)CC1,0%,-1%,16%,1%,-31,-17%
